Several values for one entry are separate records, joined by “and”; a condition that tells them apart may be missing. Identical values can stand only once. Results filed as inconclusive are left out. A structure can be active in one record and inactive in another. Activity calls are given as the source filed them. Unless noted, calls follow the shape of the dose curve; as a rule, active = well fitted curve in the direction sought with a large enough effect; inconclusive = small, poorly fitted or top-dose-only effect, or another doubt; inactive = no such curve, though single readings can be large; an effect the other way counts as inactive or inconclusive.
Assays:
[1] = Cell Viability - MRC5 (AID 434; calls by dose curve;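 also: potency is read from the fitted curve at half-maximal effect; cells exposed to compound for 40 hours at 37 °C; potency reflects cytotoxicity seen as loss of intracellular ATP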); settings: MRC5 lung fibroblast viability, qHTS
Summary of the method: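 MRC5 normal human lung fibroblasts (1500/well) were treated with compounds for 40 hr at 37 °C in complete medium, and viable cells were measured as intracellular ATP by CellTiter-Glo luminescence. AC50 came from Hill fits, normalized to DMSO and 100 uM tamoxifen.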

[2] = Cellular Toxicity (caspase-3) HepG2 (AID 654); settings: HepG2 caspase-3 activation, luminescence; series mostly up to 92.2 µM;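 also: cells exposed to compound for 16 hours before reading; 0% = DMSO alone and 100% = caspase signal from 100 µM tamoxifen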
Summary of the method: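 HepG2 cells (1500/well) in complete medium were treated with compounds for 16 hr at 37 °C. Caspase-3/7 activity was then read as luminescence from peptide-aminoluciferin cleavage. AC50 came from Hill fits, normalized to DMSO and 100 uM tamoxifen.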

[3] = Cellular Toxicity (caspase-3) HUV-EC-C (AID 656); settings: HUV-EC-C cells, caspase-3 activation (apoptosis); series mostly up to 92.2 µM
Summary of the method: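 Luminescent caspase-3/7 activation (aminoluciferin substrate cleavage) in HUV-EC-C cells after 16 hr compound exposure, 37°C. Signal normalized to DMSO basal and 100 uM tamoxifen as 100%; AC50 from concentration-response fitted with the Hill equation.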

[4] = Cellular Toxicity (caspase-3) SHSY5Y (AID 657); settings: SH-SY5Y caspase-3 activation; series mostly up to 91.7 µM
Summary of the method: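 Luminescent caspase-3/7 readout (aminoluciferin release) in SH-SY5Y cells after 16 h compound exposure in complete medium. Activity scaled between DMSO basal and 10 uM staurosporine as 100%; concentration-response fitted to Hill equation for AC50.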

[5] = Cellular Toxicity (caspase-3) MRC-5 (AID 659); settings: MRC-5 cells, luminescence, normalized: DMSO 0%, 10 µM staurosporine 100%; series mostly up to 91.7 µM
Summary of the method: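 Luminescence from caspase-cleaved aminoluciferin substrate (Caspase-Glo 3/7, 1 hr RT) reports caspase 3/7 activity in MRC-5 lung fibroblasts after 16 hr compound exposure. Normalized to DMSO basal and 10 uM staurosporine as 100%; AC50 from Hill fits.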

[6] = Cellular Toxicity (caspase-3) Mesangial (AID 660); settings: mesangial cells, normalized: DMSO 0%, 100 µM tamoxifen 100%; series mostly up to 91.7 µM;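 also: cells exposed to compound for 16 h before the caspase read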
Summary of the method: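 Human renal glomerular mesangial cells (1000/well) were treated with compounds for 16 h at 37 °C in complete medium, then caspase 3/7 activity was read by Caspase-Glo luminescence. Data were normalized to DMSO and 100 uM tamoxifen; AC50 from Hill fits.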

[7] = Cellular Toxicity (caspase-3) SK-N-SH (AID 661); settings: SK-N-SH caspase-3 activation, qHTS, DMSO as zero, staurosporine as full; series mostly up to 91.7 µM
Summary of the method: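 SK-N-SH human neuroblastoma cells (1500/well) were treated with compounds for 16 hr at 37 °C in complete medium; caspase 3/7 activity was read by Caspase-Glo luminescence. AC50 came from Hill fits of data normalized to DMSO and 10 uM staurosporine.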

[8] = Cellular Toxicity (caspase-3) H-4-II-E (AID 663); settings: H-4-II-E rat hepatoma; Potency: caspase-3 activation; series mostly up to 92.2 µM;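 also: cells exposed to compound for 16 hr before readout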
Summary of the method: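 Luminescence from caspase-cleaved aminoluciferin substrate, read 20 min after reagent addition, reports caspase 3/7 activation in rat H-4-II-E cells after 16 hr compound exposure. Normalized to DMSO (basal) and 100 uM tamoxifen (100%); AC50 from Hill fits.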

[9] = Cellular Toxicity (caspase-3) N2a (AID 665); settings: N2a cells, luminescence, normalized: DMSO 0%, 10 µM staurosporine 100%; series mostly up to 92.2 µM;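 also: compound exposure lasted 16 h at 37 °C before readout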
Summary of the method: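 Mouse N2a neuroblastoma cells (1500/well) were treated with compounds for 16 h at 37 °C, then caspase-3/7 activity was read by Caspase-Glo luminescence after 1 h at room temperature. Data were normalized to DMSO and 10 uM staurosporine; AC50 from Hill fits.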

[10] = Cellular Toxicity (caspase-3) NIH 3T3 (AID 666); settings: NIH 3T3 caspase-3 activation, apoptosis/toxicity, 0% DMSO, 100% is 100 µM tamoxifen; series mostly up to 92.2 µM;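 also: 0% = DMSO basal and 100% = 100 µM tamoxifen stimulation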
Summary of the method: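 Mouse NIH 3T3 fibroblasts (1000 cells/well) were treated with compound for 16 hr at 37°C in complete medium; caspase-3/7 activity was read by Caspase-Glo luminescence. Normalized to DMSO and 100 uM tamoxifen; AC50 from Hill fits.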

[11] = Cellular Toxicity (caspase-3) Renal Proximal Tubule (AID 667); settings: renal proximal tubule cells, primary cells freshly taken from rat; Potency: caspase-3 activation; series mostly up to 91.7 µM;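 also: cells exposed to compound for 16 hours at 37 °C before detection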
Summary of the method: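 Luminescent caspase 3/7 signal from peptide-aminoluciferin cleavage measures apoptosis in freshly isolated rat kidney proximal tubule cells after 16 h compound exposure. Concentration-response data are normalized to DMSO and 10 uM staurosporine, and AC50 values come from Hill equation fits.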

[12] = MultiTox-Fluor Cytotoxicity Assay - LYMP1-001 - Dead Cells (AID 946); settings: LYMP1-001 lymphoblastoid cells, dead-cell protease fluorescence; series mostly up to 92.2 µM;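 also: 0% = DMSO and 100% = tetraoctylammonium bromide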
Summary of the method: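 LYMP1-001 lymphoblastoid cells (2500/well) treated 16 h at 37 C. Dead-cell protease cleavage of bis-AAF-R110 read at Ex/Em 485/520. Normalized to DMSO and 15 uM tetraoctylammonium bromide; AC50 from Hill fits.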

[13] = Cell Viability - LYMP1-002 - Assay at 16 hr (AID 948); settings: LYMP1-002 lymphoblastoid cell viability; series mostly up to 92.2 µM;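 also: 0% = DMSO alone and full effect = 92 µM tetraoctylammonium bromide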
Summary of the method: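 LYMP1-002 human lymphoblastoid cells, 2500/well; 5 hr 37 C; cpd 16 hr 37 C; CellTiter-Glo 30 min RT; luminescence (ATP). Concentration-response, Hill-fit AC50. Pos ctrl tetraoctylammonium bromide.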

[14] = MultiTox-Fluor Cytotoxicity Assay - LYMP1-002 - Live Cells (AID 955); settings: LYMP1-002 lymphoblastoid live-cell protease fluorescence viability; series mostly up to 46.1 µM; also: % is scaled to controls: 0 for no effect and ±100 for the full control effect
Summary of the method: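 Human lymphoblastoid LYMP1-002 cells, 2500/well in complete medium, rested 5 hr at 37 C, then exposed to compounds for 16 hr at 37 C. Live-cell protease cleavage of GF-AFC read by fluorescence (Ex/Em 405/510) after 60 min at room temperature; AC50 from Hill fits.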

[15] = MultiTox-Fluor Cytotoxicity Assay - LYMP1-003 - Live Cells (AID 962); settings: LYMP1-003 lymphoblastoid cells, MultiTox-Fluor live-cell protease fluorescence; series mostly up to 92.2 µM;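 also: 0% = DMSO only and full loss = 92 µM tetraoctylammonium bromide; cytotoxic hits lower the live-cell protease signal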
Summary of the method: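 LYMP1-003 human lymphoblastoid cells (2500/well) in complete medium were preincubated 5 hr at 37 C, then exposed to compounds for 16 hr at 37 C. Live-cell protease cleavage of GF-AFC read by fluorescence (Ex/Em 405/510); AC50 from Hill fits.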

[16] = Cell Viability - LYMP1-003 - Assay at 24 hr (AID 963); settings: LYMP1-003 lymphoblastoid cell viability; series mostly up to 92.2 µM;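 also: plate controls were DMSO only for no effect and tetraoctylammonium bromide positive control for full effect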
Summary of the method: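 Human lymphoblastoid LYMP1-003 cells (2500/well) were rested 5 hr at 37 C, then exposed to compounds in complete medium for 24 hr at 37 C. Cellular ATP was quantified by CellTiter-Glo luminescence, and AC50 values came from Hill fits of concentration-response data.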

[17] = Cell Viability - LYMP1-002 - Assay at 24 hr (AID 993); settings: LYMP1-002 lymphoblastoid cells viability; series mostly up to 92.2 µM; also: % is scaled to controls: 0 for no effect and ±100 for the full control effect
Summary of the method: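 Human lymphoblastoid LYMP1-002 cells, 2500/well in complete medium, were treated with compounds for 24 h at 37 C; intracellular ATP was read by CellTiter-Glo luminescence. AC50 values came from Hill-equation fits of qHTS concentration-response data.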

[18] = qHTS Assay for Identification of Small Molecule Inducers of Hypoxia Response (AID 2120; active = well fitted curve in the direction sought with a large enough effect in the signal ratio, with a control signal flat, not every such curve was filed as active; the % refers to the signal ratio; also: potency is read from the fitted curve at half-maximal effect; as to activation: 0% is about no effect); settings: hypoxia response reporter cells, beta-lactamase ratio readout; series mostly up to 104 µM
Summary of the method: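 HRE-beta-lactamase reporter in CellSensor HRE-bla ME-180 cells, 2500 cells/well in Opti-MEM with 0.5% dialyzed FBS; compounds tested as titration series, 17 h at 37 degrees C. CCF4 substrate 2.5 h at room temperature; AC50 from 460/530 nm ratio.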

[19] = biological target: Peroxisome proliferator-activated receptor alpha (Homo sapiens) (UniProt Q07869); test: qHTS assay for small molecule agonists of the peroxisome proliferator-activated receptor alpha (PPARalpha) signaling pathway (AID 651778); settings: PathHunter PPARalpha complementation, chemiluminescence, 6 h; max response: hits give high values; also: % of control where 0% means no effect
Summary of the method: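 Cells plated at 2,000/well and held overnight at 37 C, 5% CO2, then compound added by pin tool for 6 hr; after PathHunter detection reagent and 60 min at room temperature, chemiluminescence from enzyme complementation was read.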

[20] = qHTS assay for small molecule agonists of the antioxidant response element (ARE) signaling pathway measured by Nrf2-dependant transcriptional activity - cell viability counter screen (AID 720653; active = well fitted curve in the direction sought with a large enough effect in the repeat runs; an effect the other way counts as inactive or inconclusive; also: potency is read from the fitted curve at half-maximal effect; as to max response: % is scaled to controls: 0 for no effect and ±100 for the full control effect); settings: ARE-bla HepG2 viability, CellTiter-Glo ATP luminescence, 16 h; max response: hits give low values
Summary of the method: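 ARE-bla HepG2 cells (2,000/well) rested 5 hrs at 37C/5% CO2, then exposed to compounds in DMSO for 16 hrs. Viability was read in the same wells as intracellular ATP by luminescence, 30 min at room temperature after reagent addition.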

Peroxisome proliferator-activated receptor alpha (Homo sapiens), sequence (Q07869 whole entry, looked up): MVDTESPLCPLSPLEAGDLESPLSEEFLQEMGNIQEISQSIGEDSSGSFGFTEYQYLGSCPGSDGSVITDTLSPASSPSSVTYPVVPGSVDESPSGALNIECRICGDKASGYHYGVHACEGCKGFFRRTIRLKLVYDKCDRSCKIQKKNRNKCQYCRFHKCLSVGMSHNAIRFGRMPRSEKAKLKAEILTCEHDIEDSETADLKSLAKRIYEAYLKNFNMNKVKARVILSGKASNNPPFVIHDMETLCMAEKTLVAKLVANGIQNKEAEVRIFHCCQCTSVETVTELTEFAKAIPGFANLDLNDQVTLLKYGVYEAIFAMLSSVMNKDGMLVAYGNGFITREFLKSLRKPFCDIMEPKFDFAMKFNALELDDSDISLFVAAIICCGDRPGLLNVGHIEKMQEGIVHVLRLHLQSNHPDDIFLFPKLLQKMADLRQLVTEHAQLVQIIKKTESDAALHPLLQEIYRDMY

C/C=C/C=C/C=O
inactive: Potency [1] > 92 µM | Potency [2] | Potency [3] | Potency [4] | outcome [5] | outcome [6] | outcome [7] | Potency [8] | outcome [9] | outcome [10] | Potency [11] | Potency [12] | Potency [13] | outcome [14] | Potency [15] | Potency [16] | Potency [17] | Potency [18] | max response [19] -0.84% | max response [20] -19.3%

Cc1ccc(S(N)(=O)=O)cc1
inactive: Potency [1] > 92 µM | Potency [2] | Potency [3] | Potency [4] | outcome [5] | outcome [6] | outcome [7] | Potency [8] | outcome [9] | outcome [10] | Potency [11] | Potency [12] | Potency [13] | outcome [14] | Potency [15] | Potency [16] | Potency [17] | Potency [18] | max response [19] -6.35% and -0.652% | max response [20] 3.25% and -8.35%

Cc1ccc(O)c(N)c1
inactive: Potency [1] > 92 µM | Potency [2] | Potency [3] | Potency [4] | outcome [5] | outcome [6] | outcome [7] | Potency [8] | outcome [9] | outcome [10] | Potency [11] | Potency [12] | Potency [13] | outcome [14] | Potency [15] | Potency [16] | Potency [17] | Potency [18] | max response [19] -1.19% | max response [20] -26.2%

Cc1c2ccccc2c(C)c2c1ccc1ccccc12
inactive: Potency [2] | Potency [3] | Potency [4] | outcome [5] | outcome [6] | outcome [7] | Potency [8] | outcome [9] | outcome [10] | Potency [11] | Potency [13] | outcome [14] | Potency [15] | Potency [16] | Potency [17] | max response [19] 2.82% and -0.29% | max response [20] -7.46%
active: Potency [1] 17.9 µM | Potency [18] 44.7 µM | Potency [20] 44.7 µM

Oc1ccc(O)c2c(O)cccc12
inactive: Potency [1] > 92 µM | Potency [2] | Potency [3] | Potency [4] | outcome [5] | outcome [6] | outcome [7] | outcome [9] | outcome [10] | Potency [11] | Potency [12] | Potency [13] | outcome [14] | Potency [15] | Potency [16] | Potency [17] | Potency [18] | max response [19] 5.73% | max response [20] -23%

CCOc1ccc2nc(N)sc2c1
inactive: Potency [1] > 92 µM | Potency [2] | Potency [3] | Potency [4] | outcome [5] | outcome [6] | outcome [7] | Potency [8] | outcome [9] | outcome [10] | Potency [11] | Potency [12] | Potency [13] | outcome [14] | Potency [15] | Potency [16] | Potency [17] | Potency [18] | max response [19] -0.23% | max response [20] -3.62%
